PubChem BioAssay AID1159580 (chemical genetic matrix, 2015)
Where “and” joins values, the source holds several entries; their conditions need not be identical. Identical values can stand only once. Hit rate of the full screen: of about 5,500 compounds, about 2,000 (36%) were called active. About 18% were inconclusive and are not listed. Rule as the data show it: active = normalized growth mostly below about 0.91 (no sharp cut-off); inconclusive = no clear call, values can overlap the other calls; inactive = mostly above about 0.92. The list shows a part of the results.

Assay: chemical genetic growth profiling, strain panel (AID 1159580);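 also: tested at 20 µM; growth read once vehicle control cultures reached saturation at 30 °C; 1 = growth at the plate median or of vehicle wells; lower values mean less growth of the strain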
Settings: S. cerevisiae deletion strains, growth OD

Measured: normalized growth

COc1cc2cc3c4cc(OC)c(OC)cc4cc[n+]3c(C)c2cc1OC
inactive: locus YAL021C, strain ccr4, hits give low values 1.05 | locus YAL026C, strain drs2, hits give low values 1.03 | locus YAL030W, strain snc1, hits give low values 1.01 | locus YBL061C, strain skt5, hits give low values 1.02 | locus YBR009C, strain hhf1, hits give low values 1.01 | locus YBR021W, strain FUR4, hits give low values 1 | locus YBR023C, strain chs3, hits give low values 1.01 | locus YBR171W, strain sec66, hits give low values 1.03 | locus YBR229C, strain ROT2, hits give low values 1.01 | locus YBR231C, strain swc5, hits give low values 1 | locus YBR279W, strain paf1, hits give low values 1.01 | locus YCL011C, strain gbp2, hits give low values 1.01 | locus YCL016C, strain dcc1, hits give low values 0.997 | locus YCL029C, strain bik1, hits give low values 1.01 | locus YCL061C, strain MRC1, hits give low values 1.01 | locus YCL069W, strain vba3, hits give low values 1.01 | locus YCR088W, strain abp1, hits give low values 1.01 | locus YDL005C, strain med2, hits give low values 1.02 | locus YDL035C, strain GPR1, hits give low values 0.998 | locus YDL040C, strain nat1, hits give low values 0.992 | locus YDL074C, strain BRE1, hits give low values 0.996 | locus YDL101C, strain DUN1, hits give low values 1.01 | locus YDL134C, strain PPH21, hits give low values 0.982 | locus YDL185W, strain tfp1, hits give low values 1.02 | locus YDL192W, strain arf1, hits give low values 1 | locus YDR001C, strain nth1, hits give low values 1.01 | locus YDR069C, strain doa4, hits give low values 1.02 | locus YDR101C, strain arx1, hits give low values 1.01 | locus YDR137W, strain rgp1, hits give low values 1.06 | locus YDR159W, strain sac3, hits give low values 1 | locus YDR162C, strain NBP2, hits give low values 0.999 | locus YDR195W, strain ref2 0.97 | locus YDR297W, strain sur2, hits give low values 1.01 | locus YDR318W, strain mcm21, hits give low values 0.987 | locus YDR334W, strain swr1, hits give low values 1.02 | locus YDR335W, strain msn5, hits give low values 1.01 | locus YDR388W, hits give low values 1 | locus YDR392W, strain spt3, hits give low values 0.848 | locus YDR502C, strain sam2, hits give low values 0.987 | locus YEL003W, strain gim4, hits give low values 1.01 | locus YEL037C, strain rad23, hits give low values 1.01 | locus YEL061C, strain CIN8 (second series), hits give low values 1.01 | locus YEL061C, strain CIN8, hits give low values 1.01 | locus YER015W, strain faa2, hits give low values 1.01 | locus YER016W, strain bim1, hits give low values 1 | locus YER110C, hits give low values 1.02 | locus YER111C, strain swi4, hits give low values 1.03 | locus YER155C, strain BEM2 (second series), hits give low values 0.97 | locus YER155C, strain BEM2, hits give low values 1.01 | locus YER167W, strain BCK2, hits give low values 1 | locus YFR010W, strain ubp6, hits give low values 1.03 | locus YGL078C, strain dbp3, hits give low values 0.997 | locus YGL086W, strain mad1, hits give low values 1.03 | locus YGL167C, strain pmr1, hits give low values 1.01 | locus YGL173C, strain kem1, hits give low values 1.03 | locus YGL227W, strain vid30, hits give low values 1.01 | locus YGL240W, strain doc1, hits give low values 0.999 | locus YGL248W, strain PDE1, hits give low values 0.997 | locus YGL253W, strain hxk2, hits give low values 1.03 | locus YGR135W, strain pre9, hits give low values 0.988 | locus YGR229C, strain SMI1, hits give low values 1.01 | locus YGR252W, strain gcn5, hits give low values 0.904 | locus YHR013C, strain ard1, hits give low values 1.01 | locus YHR027C, strain rpn1, hits give low values 1.04 | locus YHR030C, strain SLT2, hits give low values 1.01 and 0.988 | locus YHR079C, strain IRE1 (second series), hits give low values 1.02 | locus YHR079C, strain IRE1, hits give low values 1 | locus YHR094C, strain hxt1, hits give low values 1.01 | locus YHR129C, strain ARP1, hits give low values 1 | locus YHR142W, strain chs7, hits give low values 1.01 | locus YHR200W, strain rpn10, hits give low values 0.994 | locus YIL066C, strain RNR3, hits give low values 1.01 | locus YIL073C, strain SPO22, hits give low values 1.01 | locus YIL125W, strain kgd1, hits give low values 1.01 | locus YIR030C, strain dcg1, hits give low values 1 | locus YJL092W, strain hpr5, hits give low values 1.01 | locus YJL095W, strain BCK1 (second series), hits give low values 1.01 | locus YJL095W, strain BCK1, hits give low values 1.01 and 0.99 | locus YJL115W, strain asf1, hits give low values 1.01 | locus YJL129C, strain trk1, hits give low values 1.02 | locus YJL134W, strain LCB3, hits give low values 1.01 | locus YJL154C, strain vps35, hits give low values 1.01 | locus YJL164C, strain tpk1, hits give low values 0.984 | locus YJL166W, strain qcr8, hits give low values 1.02 | locus YJL168C, strain set2, hits give low values 1.01 | locus YJL187C, strain SWE1 (second series), hits give low values 0.991 | locus YJL187C, strain SWE1, hits give low values 1.01
